Measured values from PubChem BioAssay AID2778 (National Center for Advancing Translational Sciences (NCATS), 2010).
Records with an inconclusive call do not appear. The source made the active and inactive calls. Calls come from the whole dose curve; as a rule, active = well fitted inhibition curve with a large enough effect; inconclusive = small, poorly fitted or top-dose-only effect, or effect the other way; inactive = flat fitted curve, though single readings scatter.

molecular target: Menin (Homo sapiens) (UniProt O00255); assay: Confirmation of Inhibitors Targeting the Menin-MLL Interaction in MLL Related Leukemias: Confirmation in an HTRF (commercial TR-FRET) Assay using His-tagged menin and biotin-labeled MLL peptide; settings: His-menin / biotin-MLL peptide binding; series mostly up to 126 µM; activity change, negative = inhibition: at the top concentration
Sequence (O00255 whole entry, looked up): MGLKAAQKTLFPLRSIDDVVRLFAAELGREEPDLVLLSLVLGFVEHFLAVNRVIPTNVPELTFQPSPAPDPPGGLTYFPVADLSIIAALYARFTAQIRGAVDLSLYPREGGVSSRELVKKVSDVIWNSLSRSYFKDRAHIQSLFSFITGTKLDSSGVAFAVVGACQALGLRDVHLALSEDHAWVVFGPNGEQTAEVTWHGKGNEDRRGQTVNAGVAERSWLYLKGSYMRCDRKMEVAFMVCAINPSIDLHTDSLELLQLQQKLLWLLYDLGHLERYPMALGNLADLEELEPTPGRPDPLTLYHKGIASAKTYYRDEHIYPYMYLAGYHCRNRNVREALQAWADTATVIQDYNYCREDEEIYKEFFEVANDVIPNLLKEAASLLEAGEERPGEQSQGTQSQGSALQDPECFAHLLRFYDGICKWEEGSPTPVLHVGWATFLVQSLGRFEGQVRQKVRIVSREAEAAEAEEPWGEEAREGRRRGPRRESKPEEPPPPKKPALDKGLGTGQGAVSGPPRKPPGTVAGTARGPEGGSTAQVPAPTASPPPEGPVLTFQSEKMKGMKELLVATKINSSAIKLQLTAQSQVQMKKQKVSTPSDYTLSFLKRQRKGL
Description: qHTS Assay for Inhibitors Targeting the Menin-MLL Interaction in MLL Related Leukemias
NIH Chemical Genomics Center [NCGC]
NIH Molecular Libraries Probe Centers Network [MLPCN]
Assay Submitter (PI): Jolanta Grembecka, Tomasz Cierpicki, University of Virginia
Translocations of the MLL (Mixed Lineage Leukemia) gene are frequently found in human leukemias affecting both children and adults. Fusion of MLL to one of more than 60 genes results in generation of oncogenic proteins upregulating Hox genes, which are vital to blood cell development. Patients harboring fusion of the MLL gene suffer from aggressive leukemias and respond poorly to available therapies. All of the oncogenic fusion proteins have a preserved N-terminal fragment of MLL that has been identified to interact with menin. It has been recently discovered that association with menin is critical to the leukemogenic activity of the MLL fusion oncoproteins. Selective targeting of the menin-MLL interaction could provide an attractive therapeutic approach to develop novel drugs for MLL-related leukemias. Small molecules blocking the menin-MLL interaction should reverse the oncogenic potential of MLL fusion proteins.
We have developed and optimized a fluorescence polarization-based assay for the identification of Menin-MLL inhibitors. The assay was run employing two different MLL-derived peptides. The present assay uses a 12 amino acid peptide labeled with fluorescein at its N-terminus. This peptide consists of the menin high affinity binding motif from MLL and is potently bound by menin. Another peptide with a mutated sequence, labeled with Texas Red, was used in parallel as a less stringent screen for inhibitors.
The present assay uses an alternate technology to confirm hits from the primary screen - homogeneous time resolved fluorescence (HTRF).
The Menin protein, the MLL-wild type (w.t.) derived peptide (N-terminal 12 amino acids), the MLL-derived peptide labeled with Texas Red and the MLL-w.t. peptide labeled with Fluorescein were kindly supplied by laboratory of Dr. Jolanta Grembecka, University of Virginia. All protein and peptide solutions were stored in single use aliquots at -80C. The Eu3+ Cyrptate-conjugated mouse monoclonal antibody anti-6 Histidine (Eu3+-AB) and the Streptavidin-XL665 conjugate (XL665) were purchased from Cisbio International (Bedford, MA). All antibody and XL665 conjugate solution stocks were stored in single use aliquots at -20C. The Buffer components for all assays were purchased from Sigma-Aldrich (St. Louis, MO) and Invitrogen (Carlsbad, CA).
1. HTRF reaction buffer: 50 mM Tris-HCl pH 7.5, 50 mM NaCl, 1mM DTT.
Before use, 0.05% BSA is added.
2. His6-Menin protein, MLL-w.t. labeled with biotin.
Stored in singe use aliquots at -80C.
3. MLL-w.t. unlabeled peptide as positive control: 10 uM final in HTRF buffer.
1. Prepare His6-Menin at 200 nM, MLL-w.t.-biotin at 80 nM in HTRF buffer.
2. Prepare His6-Menin at 200 nM, MLL-w.t.-biotin at 80 nM and 10 uM MLL-w.t. unlabeled mixture in HTRF buffer.
3. Dispense 10 ul per well of reagent in step 1 in columns 2, 4-24 in a black 384 well plate, dispense 10 ul per well of reagents from steps 2 in column 1. Incubate plate at ambient for 15 minutes.
4. Transfer 1 uL per well of compound to plate and incubate at ambient for 1 hr.
5. Dispense 10uL of the donor (6His-Cryptate, 3.5 nM final conc.) and acceptor (SA_XL, 10nM final conc.) complex in the HTRF buffer with 0.01% BSA. Incubate for 1h.
% is set by controls: 0 for no effect and ±100 for the full control effect; potency is the fitted concentration of half-maximal effect.

Activity change, negative = inhibition, inactive:
O=C(CSc1nc(O)cc(=O)n1-c1ccccc1)c1ccc(Br)cc1 -24.8%
O=C(CS)Nc1ccc2ccccc2c1 -22.4%
O=C(CSc1nnnn1-c1ccc(O)cc1)N1N=C(c2ccc3ccccc3c2)CC1c1ccccc1 (stereo not given) -19.9%
CCCn1c(=O)c(C(=O)Nc2ccccc2C(=O)OCC)c(O)c2ccccc21 2.41% [at 383 µM]
O=C(C1CCCN(Cc2cccc(Cl)c2)C1)N1CCCCC1 (stereo not given) 1.08%
O=[N+]([O-])c1ccc(S(=O)(=O)c2ccccc2)nc1 1.69% [at 383 µM]
Cc1ccc(C2=NN(C(=O)c3ccccc3F)C(c3ccccc3F)C2)cc1 (stereo not given) -10.9% [at 383 µM]
Cc1ccc(Nc2nc(N)[nH]c(=O)c2N=O)cc1 17.5%
N=c1oc2ccccc2cc1-c1nc(-c2ccc(Cl)cc2)cs1 -5.52%
CC(=O)c1cccc(OCC(O)CNCC2COc3ccccc3O2)c1 (stereo not given) 6.05%
O=c1cc(O)c2ccccc2n1Cc1ccccc1F 0.617%
COc1ccc(CN2CCC(Cc3ccccc3)CC2)c(C)c1C 7.64%
CCn1cnc2c1c(=O)n(CC(=O)O)c(=O)n2Cc1ccccc1 -1.56% [at 383 µM]
CCOC(=O)N1CCN(C(=O)c2oc3ccc(S(=O)(=O)N(CC)CC)cc3c2C)CC1 -0.309% [at 383 µM]
O=C(NNCS(=O)(=O)O)c1ccncc1 -1.81%
CN(C)CCc1c[nH]c2ccc(CC3COC(=O)N3)cc12 (stereo not given) -6.18% [at 383 µM]
O=C(N1CCOCC1)N1CCN(S(=O)(=O)c2ccc(Cl)cc2)CC1 5.87%
O=C(c1cc2c(=O)n3ccccc3nc2s1)N1CCOCC1 -10.9% [at 383 µM]
COc1ccc2nc(NC(=O)CSc3nnc(N)s3)sc2c1 -7.53%
O=S(=O)(c1ccc(-c2csc(Nc3ccc(Br)cc3)n2)cc1)N1CCCC1 -9% [at 383 µM]
N#Cc1ccc(Cl)cc1NC(=O)CNCc1cccs1 5.39%
COC(CSc1nc(N)c2c3c(sc2n1)CN(C)CC3)OC 5.19%
NC(=O)C1CCN(C2=C(Cl)C(=O)c3ccccc3C2=O)CC1 26% [at 383 µM]
COc1cnc(-c2ccccn2)nc1N(C)c1ccccc1 4.38%
CCOc1ccc2c(c1)C(NC(C)=O)C(=O)N2CCN1CCOCC1 (stereo not given) -12.1%
O=C(Nc1cc(Br)ccc1O)c1cc(-c2ccc3c(c2)OCO3)on1 -2.75% [at 383 µM]
Cc1ccc(S(=O)(=O)c2cc(OC(=O)c3ccco3)ccc2OC(=O)c2ccco2)cc1 -10.5%
CC(=O)NC1C(=O)N(CCN2CCOCC2)c2ccc(F)cc21 (stereo not given) -3.85%
COc1cccc(-c2nn(-c3ccccc3)cc2/C=C\C(=O)c2cccs2)c1 3.61%
COc1ccc(NC(=O)N2CC[C@@]3(CCCN(C(=O)c4csnn4)C3)C2)cc1 -2.47%
O=C(NC1CCN(c2ncccn2)CC1)c1c(F)cccc1F -1.59% [at 383 µM]
CCCN(CCC)CCCNC(=O)c1cc2c(=O)[nH]c3ccccc3c2s1 5.66%
O=C(NCC1CCCO1)c1ccc(OC2CCN(C(=O)C3CC3)CC2)cc1 (stereo not given) 2.92%
CC(=O)c1ccc2c(c1)N(CCCN1CCC(CCO)CC1)c1ccccc1S2 7.56% [at 62.9 µM]
O=C(Nc1ccc(F)c(Cl)c1)c1cc(-c2ccco2)on1 -9.72%
O=S(=O)(Nc1cccc(-c2cn3cccnc3n2)c1)c1ccccc1 -4.98% [at 383 µM]
CCCOc1ccc(C(=O)NNC(=S)NC(=O)c2cc(-c3ccc(Cl)cc3)nc3ccccc23)cc1 -18% [at 383 µM]

Potency, active:
N=C1c2ccccc2CN1c1ccc(N2CCOCC2)c(S(=O)(=O)Nc2ccc(Cl)cc2)c1 79.4 µM
C[C@H](NC(=O)c1cc2c(cn1)[nH]c1ccccc12)C(=O)O 79.4 µM
COc1ccc2[nH]c3c(C)c4ccncc4c(C)c3c2c1 89.1 µM
